Screening data from PubChem BioAssay.
Hits are enriched below; roughly 19% of the tested compounds scored in any of these assays.
TDP1 cell noCPT = qHTS for Inhibitors of human tyrosyl-DNA phosphodiesterase 1 (TDP1): qHTS in cells in absence of CPT; DT40 Tdp1-/- hTDP1 cells, no CPT, ATP luminescence, 48 h; Potency, µM (series often up to 46.2 µM), most hits filed as inhibitors; actives 15% (n = 420,000); AID 686978, 2013; also: nearly all actives have a fitted effect of over 55% in size
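Seeded 400 DT40-hTDP1 cells/well (vehicle DMSO, no 20 nM CPT); pinned compounds; ≥48 hr at 37 °C; CellTiter-Glo luminescence as viability measure.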
HT1080-NT tox = kills 2HG-producing HT-1080-NT fibrosarcoma cells | HT-1080-NT fibrosarcoma viability, CellTiter-Glo ATP luminescence, 48 h | actives 1.6% (n = 360,000) | AID 686970 | Potency, µM (titrated, usually from 46.1 µM), actives largely listed as cytotoxic;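 also: NT is the 2HG producing partner of a matched IDH1 knockdown line; nearly all actives have a fitted effect of over 55% in size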
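Fibrosarcoma NT cells, 750 per well in 5% FBS RPMI, were exposed to compound for 48 hours. Viability: CellTiter-Glo luminescence.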
IL-1B inflam inh = inhibitors of inflammasome signaling (IL-1 beta secretion); activity change, % at 57.5 µM; actives 4.7% (n = 360,000); THP-1 LPS/ATP IL-1B secretion, AlphaLISA, 16 h; hits give low values; in the data active = activity change below about -50%; inconclusive = mostly about -30% to -49%
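THP-1 cells pretreated 1 hr with compounds (up to 57.5 uM final), then stimulated with LPS (250 ng/mL final) plus ATP (1.25 mM final); secreted IL-1B measured by AlphaLISA after 16 hr, decreased signal indicating inhibition.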
HT1080 IDH1KD tx = kills HT-1080 cells with IDH1 knockdown; Potency, µM (highest dose often 46.1 µM), usual class: cytotoxic; actives 2% (n = 360,000); HT-1080 IDH1 knockdown viability, ATP luminescence, 48 h
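Using the IDH1-knockdown HT-1080 line run in the same batch and compound series as the NT line, viability after 48 h at 37 °C was determined by CellTiter-Glo luminescence and expressed as % activity.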
TDP1 cell CPT = growth inhibition of DT40 Tdp1-/-;hTDP1 cells with camptothecin (screen for TDP1 inhibitors). chicken DT40 Tdp1-/-;hTDP1 cells + 20 nM CPT, ATP luminescence, 48 h. Potency, µM (top dose mostly 46.2 µM), most hits filed as inhibitors. actives 12% (n = 420,000). AID 686979; also: nearly all actives have a fitted effect of over 55% in size
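Chicken DT40 Tdp1-/- cells stably complemented with human TDP1 were seeded at 400 cells/well in medium containing 20 nM camptothecin, exposed to pin-transferred compounds, and grown at 37 °C for at least 48 hr. Viability was read as ATP luminescence.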
A number is an active result; - = inactive; ? = inconclusive; . = no result given. Unless noted, calls follow the shape of the dose curve; as a rule, active = well fitted curve in the direction sought with a large enough effect; inconclusive = small, poorly fitted or top-dose-only effect, or another doubt; inactive = no such curve, though single readings can be large; an effect the other way counts as inactive or inconclusive.

SMILES | TDP1 cell noCPT | HT1080-NT tox | IL-1B inflam inh | HT1080 IDH1KD tx | TDP1 cell CPT
NC(=O)c1ccc(Nc2nc(C(N)COCc3ccccc3)cs2)cc1 (stereo not drawn) | ? | - | - | - | ?
Cc1ccnc(NC(=O)c2ccc([N+](=O)[O-])s2)c1 | ? | ? | - | ? | 16µM
CC1CC(C)CN(C(=O)C(C)N(C)CC(=O)Nc2ccccc2Cl)C1 (stereo not drawn) | - | - | - | - | -
C/C(=N\NC(=O)c1cccc(S(=O)(=O)N2CCCC2)c1)c1ccc(C)cc1 | ? | - | - | - | ?
O=S(=O)(c1ccccc1)N1CCN(C(=S)Nc2ccccc2Cl)CC1 | - | - | - | - | -
O=C(CN1CCN(c2ccccc2F)CC1)N1CCc2ccccc21 | ? | - | - | - | -
CC(C(=O)NCc1ccccc1)n1c(Cc2cc(F)cc(F)c2)nc2ccccc21 (stereo not drawn) | ? | - | - | - | -
COc1ccccc1C(=O)Nc1ccc2nc(SCC(=O)N(C)C)sc2c1 | ? | - | - | - | -
COC(=O)c1ccc(NC(=O)c2ccccc2OCC(=O)Nc2ccc(Br)cc2)cc1 | 10µM | ? | . | ? | ?
CC(C)(C)NC[C@H](O)COc1ccccc1C1CCCC1 | 10µM | . | . | . | 13µM
NC(=O)CN1CCN(S(=O)(=O)c2ccc(Cl)cc2)CC1 | - | - | - | - | -
CN(C)CCCN(C(=O)c1ccc(S(=O)(=O)N2CCOCC2)cc1)c1nc2cc3c(cc2s1)OCO3 | - | - | - | - | -
Cc1ccc(S(=O)(=O)c2c(C)cc(C)nc2Oc2cccc(C)c2C)cc1 | 18.4µM | - | - | - | ?
O=C(Nc1nc2ccccc2[nH]1)c1cc(F)cc(F)c1 | ? | ? | - | ? | -
O=C(CC1C(=O)OCCN1Cc1ccccc1)Nc1cccc(Cl)c1 (stereo not drawn) | - | . | . | . | ?
Cc1ccc2nc(SCC(=O)NC3CCS(=O)(=O)C3)[nH]c2c1 (stereo not drawn) | - | - | - | - | -
COc1ccc(N2CC(O)=C(c3nc(-c4ccccc4)cs3)C2=N)cc1 | 21µM | - | - | - | ?
CCn1c(SCC(=O)OC(C)C)nnc1-c1ccccc1 | - | - | -64 | - | -
CC(=O)N1CCN(S(=O)(=O)c2cccc(C(=O)NC3CCCC(C)C3C)c2)CC1 (stereo not drawn) | ? | - | - | - | -
CCOc1ccccc1N1CCN(C(=O)CCNS(=O)(=O)c2ccccc2F)CC1 | ? | - | - | - | -
COc1ccc(N/C=C(/C(C)=O)c2ccccc2)cc1 | - | - | -84.4 | - | -
CCn1c(=O)n(CC)c2cc(N3CCCC3)c(NC(=O)c3cc(Br)ccc3OC)cc21 | ? | - | - | - | ?
CC(=O)OCC1(C)CN(c2ccccc2)NC1=O (stereo not drawn) | ? | ? | - | 23µM | 21µM
Cc1ccc(S(=O)(=O)CC(=O)N2CCN(c3nc4c(F)cccc4s3)CC2)cc1 | 18µM | . | . | . | 21µM
COc1ccc(/C=C/C(=O)NC(=S)NNC(=O)c2cccs2)cc1 | 4.6µM | ? | - | ? | 6.5µM
SMILES | TDP1 cell noCPT | HT1080-NT tox | IL-1B inflam inh | HT1080 IDH1KD tx | TDP1 cell CPT
Cc1c(Cc2ccccc2)sc(/N=C/c2ccc3ccccc3c2)c1C(N)=O | 0.82µM | 2.91µM | - | 2.91µM | 0.731µM
O=C(Cc1c[nH]c2ccccc12)NCc1ccc(Cl)cc1Cl | - | - | - | - | -
Cc1cccc(N2CCN(S(=O)(=O)c3cccc4nonc34)CC2C)c1 (stereo not drawn) | - | - | - | - | -
CC(=O)c1c(C)[nH]c(C(=O)OCC(=O)Nc2sc3c(c2C#N)CCC(C)C3)c1C (stereo not drawn) | 23µM | - | - | 26µM | ?
Cc1[nH]c(C)c(S(=O)(=O)Nc2ccc(OC(F)(F)F)cc2)c1C(=O)N1CCCCC1 | 16µM | - | ? | - | 21µM
N/C(=N\OC(=O)/C=C/c1ccccc1Cl)c1ccncc1 | - | - | -56.3 | - | -
NC(COCc1ccccc1)c1csc(Nc2ccc(C(=O)c3ccccc3)cc2)n1 (stereo not drawn) | ? | 18.4µM | -66.0 | ? | 14.6µM
COc1ccc(S(=O)(=O)NCC(c2ccco2)N2CCOCC2)cc1OC (stereo not drawn) | - | . | . | . | -
Cc1ncc([N+](=O)[O-])n1CC(=O)Nc1ccc(OC(F)(F)Cl)cc1 | ? | - | - | - | ?
CC(CC(=O)NC1CCCC1)c1ccccc1 (stereo not drawn) | - | - | - | - | -
CC(=O)c1ccc(N2Cc3ccccc3C3(CCOCC3)C2=N)cc1 | - | ? | - | - | -
OCC1(Cc2ccccc2)CCN(Cc2cnn(-c3ccccc3F)c2)CC1 | - | - | ? | - | -
O=C(Cc1cccc(NC(=O)C2CCCN(C(=O)C3CCCC3)C2)c1)Nc1ccc(C(=O)N2CCOCC2)cc1 (stereo not drawn) | ? | - | - | - | 16µM
CC(C(=O)NC1C=CS(=O)(=O)C1)N1C(=O)/C(=C/c2ccc(Cl)cc2)SC1=S (stereo not drawn) | ? | - | -59 | - | ?
Cc1ccc(-n2c(=O)c3c(cnn3C)n(CC(=O)Nc3ccc(C)cc3C)c2=O)cc1 | - | . | . | . | -
CCC(=O)N1CCc2cc(OC)c(OC)cc2C1COc1ccc2c(C)cc(=O)oc2c1 (stereo not drawn) | - | . | . | . | -
N#Cc1ccc(CN2CCC3(CC2)CCN(C(=O)c2csnn2)CC3)cc1 | ? | . | . | . | -
O=C(Nc1cccc(-c2cccc(Cl)c2)c1)C1CCN(Cc2nccs2)CC1 | 5.8µM | - | - | ? | 9.2µM
COc1ccc(CNc2ncnc3c2[nH]c2ccccc23)cc1 | 5.8µM | 16µM | -108 | 21µM | 10µM
Cc1ccccc1CC1(CO)CCCN(Cc2nc(-c3cccs3)oc2C)C1 (stereo not drawn) | 21µM | ? | - | ? | ?
Cc1ccc(-n2nc3c(SCCN4CCOCC4)nnc(C)c3c2C)cc1 | ? | - | - | - | ?
O=c1ccsn1Cc1ccccc1 | 0.651µM | ? | -100.7 | 23.1µM | 0.291µM
C=C1CC[C@@H]2[C@](C)(CO)[C@H](O)CC[C@@]2(C)[C@@H]1C/C=C1/C(=O)OC[C@H]1O | 2.7µM | . | . | . | 3µM
CC(=O)c1cccc(-c2cnc3c(NC=O)cc(-c4ccc(C(=O)N5CCOCC5)cc4)cn23)c1 | ? | ? | - | - | ?
CC1CCN=C(N)S1 (stereo not drawn) | - | - | - | - | -
